HT1080NT lethal – kills 2HG-producing HT-1080-NT fibrosarcoma cells. HT-1080-NT fibrosarcoma viability, CellTiter-Glo ATP luminescence, 48 h. Potency, µM (top dose mostly 46.1 µM), without a hit: at the top dose activity, negative = less viability, usual class: cytotoxic. actives 1.6% (n = 360,000);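 note: NT is the 2HG producing partner of a matched IDH1 knockdown line; 0% = DMSO-treated cells and -100% = media-only wells without cells; nearly all actives have a fitted effect of over 55% in size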
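HT-1080-NT; 750 cells/well; 5% FBS RPMI; 48 h compound, 37 degrees C; CellTiter-Glo luminescence; curve fitting and curve-class assignment.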
HT1080 IDH1KD tx – kills HT-1080 cells with IDH1 knockdown; Potency, µM (top dose mostly 46.1 µM), for the others: at the top dose activity, negative = toxicity, most hits filed as cytotoxic; actives 2% (n = 360,000); AID 686971; HT-1080 IDH1 knockdown viability, ATP luminescence, 48 h;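 note: 0% = DMSO wells and -100% = cell-free medium wells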
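HT-1080-IDH1KD cells (IDH1 knocked down), 750/well in RPMI with 5% FBS, treated with compound 48 h at 37 degrees C. Viability by CellTiter-Glo luminescence, normalised to DMSO and no-cell wells; concentration-response curves classed.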
KB-3-1 tox – KB-3-1 parental cell cytotoxicity | actives 1.4% (n = 400,000) | KB-3-1 viability, CellTiter-Glo ATP luminescence, 72 h | AID 1347075 | Potency, µM (titrated, usually from 46.1 µM), most hits filed as cytotoxic; note: nearly all actives have a fitted effect of over 60% in size
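Parental KB-3-1 viability, qHTS format: 72 h compound exposure, 37 °C; CellTiter-Glo; media-only wells and DMSO plates as controls; concentration-effect fits on corrected data.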
KB-V1 cytotox – kills drug-selected multidrug resistant KB-V1 cells; KB-V1 MDR cells viability, CellTiter-Glo, 72 h; Potency, µM (highest dose often 46.1 µM), most hits filed as cytotoxic; actives 3.4% (n = 400,000); AID 1347076; note: nearly all actives have a fitted effect of over 60% in size
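KB-V1 cells (P-gp-expressing MDR subline of KB-3-1) in phenol-red-free DMEM with 10% FBS were exposed to library compounds over a concentration series for 72 h at 37 degrees C. Viability read by CellTiter-Glo luminescence; concentration-effect curves fitted after normalization.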
An asterisk follows results filed as active; i = inactive; ? = inconclusive; . = no result shown; ! = a repeat was not active; [ ] = dose if it differs, or a comment. A selection: hits, their analogues and other compounds. The true share with any hit is near 5.7%. Calls come from the whole dose curve; as a rule, active = well fitted curve in the direction sought with a large enough effect; inconclusive = small, poorly fitted or top-dose-only effect, or another doubt; inactive = no such curve, though single readings can be large; an effect the other way counts as inactive or inconclusive. Unless noted, % is set by controls: 0 for no effect and ±100 for the full control effect; potency is the fitted concentration of half-maximal effect.

SMILES	HT1080NT lethal	HT1080 IDH1KD tx	KB-3-1 tox	KB-V1 cytotox
CC(C)N(Cc1ccccc1)S(=O)(=O)c1ccc(N2CCCCS2(=O)=O)cc1	.	.	i	i
Cc1sc2c(c1C)c(=O)n(-c1ccc(Cl)cc1)c(=O)n2CC(=O)c1ccccc1	.	.	i	i
O=C(N/N=C/c1c[nH]c2ccccc12)c1[nH]c2ccc(Br)cc2c1-c1ccccc1	7.31µM*	6.51µM*	1.64µM*	?
CN(C)c1ccc(NC(=O)Nc2ccc3c(c2)c(=O)n(C)n3-c2ccccc2)cc1	16.4µM*	?	i	i
O=C(Nc1nc(-c2cccnc2)cs1)c1cccc([N+](=O)[O-])c1	8.0%	0.7%	i	i
Cc1cccc(C)c1NC(=O)C1(C)CN(S(C)(=O)=O)CC(=O)N1CC(F)(F)F (stereo unspecified)	3.9%	7.3%	i	i
O=C(Nc1ccccc1O)c1cc(S(=O)(=O)N2CCOCC2)c(Cl)cc1Cl	?	-22.3%	i	2.91µM*
Cc1ccc2nc(N3C(=O)C(O)=C(C(=O)c4ccco4)C3c3cccs3)sc2c1 (stereo unspecified)	?	?	i	13µM*
C=CCn1c(C)cc(C(=O)COC(=O)c2ccc(N)c([N+](=O)[O-])c2)c1C	0.7%	-7.0%	i	i
COc1ccc(NC(=O)Cc2ccc(NC(=O)N3CCCCc4ccccc43)cc2)c(OC)c1	.	.	i	i
Cc1ccc(Nc2c(-c3ccc(N4CCOCC4)cc3)nc3c(C)cccn23)cc1	.	.	i	?
COc1ccc(CCNc2ncnc3nc[nH]c23)cc1	.	.	i	i
CCOC(=O)N1CCN(C(=O)COC(=O)c2ccc(N(C)C)cc2)CC1	0.5%	6.2%	i	20.6µM*
CN1CCN(c2ncnc3c2c(-c2ccccc2)cn3-c2ccc(F)cc2)CC1	23.1µM*	23.1µM*	i	i
CC(C(=O)Nc1ccccc1-c1ccccc1)N1CCN(S(=O)(=O)c2ccccc2)CC1 (stereo unspecified)	-3.8%	-5.1%	i	2.91µM*
O=C(COc1ccc(S(=O)(=O)NC2CCCCC2)cc1Cl)Nc1ccc2c(c1)OCO2	?	?	?	10.3µM*
CC(=O)N1CCCc2cc(S(=O)(=O)N(C)CC(=O)Nc3ccc(Cl)cc3C)ccc21	.	.	?	i
COc1ccc(-c2cc(-c3ccccc3)nc(NN)n2)cc1OC	?	?	i	i
CCCCOC(=O)NC1CCc2cc(OC)c(OC)c(OC)c2-c2ccc(SC)c(=O)cc21 (stereo unspecified)	0.0082µM*	0.0092µM*	0.146µM*	0.291µM*
CCOC(=O)c1ccc(-n2c(CCC(=O)O)ccc2-c2ccccc2)cc1O	.	.	i	i
CCCCOC(=O)c1ccc(NC(=O)c2ccc3c(c2)CCN3S(C)(=O)=O)cc1	.	.	i	i
CC(=O)N1CCc2cc(Br)cc(S(=O)(=O)CCC(=O)Nc3ccc(C)cc3Cl)c21	.	.	i	i
Cc1cccc(C)c1Nc1c(-c2ccc(Cl)s2)nc2ncccn12	.	.	i	i
O=C(NCCC1=CCCCC1)C1CCC(CNS(=O)(=O)c2ccccc2)CC1 (stereo unspecified)	1.4%	4.2%	i	8.2µM*
O=[N+]([O-])c1cc(/C=N/Nc2nc3ccccc3[nH]2)c(O)cc1O	?	7.31µM*	i	i
SMILES	HT1080NT lethal	HT1080 IDH1KD tx	KB-3-1 tox	KB-V1 cytotox
C=CCn1c(-c2cccn(Cc3cccc(Cl)c3)c2=O)n[nH]c1=S	-4.6%	-3.6%	i	23.1µM*
CC(C)(C)C(=O)NC(=S)NNC(=O)C(c1ccccc1)c1ccccc1	18.4µM*	11.6µM*	?	?
CC(C)(C)c1ccc(S(=O)(=O)/N=C2\C=C(NS(=O)(=O)c3ccccc3)C(=O)c3ccccc32)cc1	23.1µM*	16.4µM*	i	i
CC(=O)Nc1ccc(NC(=O)CCCn2nc(C)c3sc4ccccc4c3c2=O)cc1	.	.	i	i
CN(Cc1ccccc1)C(=O)c1[nH]cnc1C(=O)Nc1ccc(Br)cc1F	7.8%	-6.9%	16.4µM*	?
O=C1NC(=Nc2ccccc2)SC1(CO)CO	-1.5%	-3.4%	i	i
CC(C)c1c(C(=O)N/N=C/c2ccc3c(c2)OCO3)nnn1-c1nonc1N	9.3%	11.9%	i	i
CCCCN(CC)C(=O)Cn1nc(C)c2c(C)n(-c3ccccc3)nc2c1=O	.	.	i	i
Cc1ccc(C(C)C)c(OCc2ccc(C(=O)N/N=C/c3ccc(O)cc3O)cc2)c1	6.51µM*	2.91µM*	i	?
Cc1ccc(C)c(Cn2c(=O)n(Cc3ccccc3)c(=O)c3sc4ccccc4c32)c1	.	.	i	i
Cc1ccccc1Cn1c(=N)n(CC(=O)c2ccc([N+](=O)[O-])cc2)c2ccccc21	-27.9%	-19.1%	?	18.4µM*
O=C(COc1ccc([N+](=O)[O-])cc1Cl)NCCc1ccccc1	10.1%	17.4%	i	20.6µM*
Nc1nc(Nc2ccc(Cl)cc2)nc2ccccc12	-11.3%	-14.4%	i	18.4µM*
CCN(CC)C(=O)c1ccc(Nc2nnc(C)c3ccccc23)cc1	-15.9%	-28.4%	i	11.6µM*
Cc1ccc(S(=O)(=O)N2CCN(C(C)C(=O)NCC(C)c3ccccc3)CC2)cc1 (stereo unspecified)	5.3%	19.3%	i	i
COc1ccc(C(=O)Nc2cnn(Cc3ccc(Cl)cc3)c2)cc1OC	?	?	5.8µM*	i
CCc1ccc2oc(C(=O)NCCc3ccc(OC)c(OC)c3)cc(=O)c2c1	.	.	16.4µM*	5.17µM*
COc1ccc2cc(C(C)C(=O)NC3CCC(O)CC3)ccc2c1 (stereo unspecified)	3.8%	2.4%	i	i
COc1ccc2c(c1)CCc1sc(NC(=O)c3ccco3)nc1-2	29.8%	16.8%	i	i
CCCc1c(C(=O)N/N=C/c2c[nH]c3ccccc23)nnn1-c1nonc1N	-2.2%	2.0%	i	i
O=C(c1ccc(N2CCN(C(=O)c3ccccc3)CC2)cc1)c1cccc(F)c1	-26.9%	-4.6%	?	9.2µM*
COc1ccc(NC(=O)CN2C(=O)C(C)Oc3ccccc32)c(OC)c1 (stereo unspecified)	7.9%	-25.1%	i	16.4µM*
CCC(C)NC(=O)c1sc2nc(C)c(C(=O)Nc3ccc(C)cc3C)c(-c3ccccc3Cl)c2c1N (stereo unspecified)	.	.	i	i
c1ccc(CN2CCC3(CC2)Nc2ccccc2CO3)cc1	?	-3.8%	i	i
COc1ccc(C(=O)N2CCN(c3ccc([N+](=O)[O-])c(NCCc4ccc(OC)c(OC)c4)c3)CC2)cc1	1.16µM*	?	?	?
CCc1cccc(-n2nnc(S(=O)(=O)c3ccc(OC)cc3)c2C)c1	.	.	i	?
C=C1NN(Cc2ccc(OC)cc2)C(=O)N1c1ccccc1	.	.	i	i
COc1ccc(Cn2c(SCc3ccc(C)cc3)nc3cc(OC)c(OC)cc3c2=N)cc1Cl	20.6µM*	23.1µM*	?	?
CCOc1ccc(-c2cc3nc(C4CCN(C(=O)OC(C)(C)C)CC4)c(C(=O)Nc4ccc(C)c(F)c4)cn3n2)cc1	.	.	i	i
COc1ccc(CNC(=O)c2cccn2-c2nnc(N3CCCCC3)s2)c(OC)c1	.	.	i	i

Assay outcomes from PubChem.
